# Data as given in the supplement of paper PMC10849652.
# Of roughly 7,900 targets only a part is listed; those with a hit were picked by preference. About 0.6% of all pairs of compound and target were hits.
# Tests used:
# Experiment in all cases: log2 fold change, soluble protein after heating vs DMSO (PISA); higher = thermal stabilisation; K562 cells, 10 uM, 30 min; active = over 0.2 and 3.5 SD of the protein, either way, in both replicates (recomputed)
# [1] = compound: Cc1ccc(NC(=O)c2ccc(CN3CC[C@H](N(C)C)C3)c(C(F)(F)F)c2)cc1Nc1nccc(-c2cncnc2)n1 [bafetinib]
# Procedure, shortened: (§1)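 K562 cells at 2×10^6 cells/mL were given 10 μM compound for 30 min. Aliquots then went through 3 min of heating across 48°C-58°C, were pooled, and were extracted in PBS with 0.5% NP-40 at 4°C, and the supernatant after 21,000xg for 90 min was quantified by TMTpro 16plex LC-MS/MS with channel sums equalised. Thermal stability relative to control samples, from duplicates, is given as log2 fold change.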
# [2] = compound: Cc1cccc(CC(=O)N2CCc3c2ccc(-c2cn(C)c4ncnc(N)c24)c3F)n1
# Procedure, shortened: as §1
# [3] = compound: Cc1cn(-c2cc(NC(=O)c3ccc(C)c(Nc4nccc(-c5cccnc5)n4)c3)cc(C(F)(F)F)c2)cn1 [nilotinib]
# Procedure, shortened: as §1
# [4] = compound: Cc1nc(Nc2n[nH]c3c2CN(C(=O)N[C@H](CN(C)C)c2ccccc2)C3(C)C)c2sccc2n1
# Procedure, shortened: as §1
# [5] = compound: Cc1nc(Nc2ncc(C(=O)Nc3c(C)cccc3Cl)s2)cc(N2CCN(CCO)CC2)n1 [dasatinib]
# Procedure, shortened: as §1
# [6] = compound: Cc1ncc(-c2ccnc(Nc3ccc(S(C)(=O)=O)cc3)n2)n1C(C)C
# Procedure, shortened: as §1
# [7] = compound: Cn1cc(-c2ccc3c(c2)CCN3C(=O)Cc2cccc(C(F)(F)F)c2)c2c(N)ncnc21
# Procedure, shortened: as §1
# [8] = compound: Cn1cc(-c2ccc3nnc(C(F)(F)c4ccc5ncccc5c4)n3n2)cn1
# Procedure, shortened: as §1
# [9] = compound: Cn1cncc1[C@@](N)(c1ccc(Cl)cc1)c1ccc2c(c1)c(-c1cccc(Cl)c1)cc(=O)n2C [tipifarnib]
# Procedure, shortened: as §1
# [10] = compound: FC(F)(F)c1ccc(/C=C/c2nc(COc3ccc(CCCCn4ccnn4)cc3)co2)cc1 [mubritinib]
# Procedure, shortened: as §1
# UniProt Q8WUH2, sequence (Q8WUH2 whole entry, looked up): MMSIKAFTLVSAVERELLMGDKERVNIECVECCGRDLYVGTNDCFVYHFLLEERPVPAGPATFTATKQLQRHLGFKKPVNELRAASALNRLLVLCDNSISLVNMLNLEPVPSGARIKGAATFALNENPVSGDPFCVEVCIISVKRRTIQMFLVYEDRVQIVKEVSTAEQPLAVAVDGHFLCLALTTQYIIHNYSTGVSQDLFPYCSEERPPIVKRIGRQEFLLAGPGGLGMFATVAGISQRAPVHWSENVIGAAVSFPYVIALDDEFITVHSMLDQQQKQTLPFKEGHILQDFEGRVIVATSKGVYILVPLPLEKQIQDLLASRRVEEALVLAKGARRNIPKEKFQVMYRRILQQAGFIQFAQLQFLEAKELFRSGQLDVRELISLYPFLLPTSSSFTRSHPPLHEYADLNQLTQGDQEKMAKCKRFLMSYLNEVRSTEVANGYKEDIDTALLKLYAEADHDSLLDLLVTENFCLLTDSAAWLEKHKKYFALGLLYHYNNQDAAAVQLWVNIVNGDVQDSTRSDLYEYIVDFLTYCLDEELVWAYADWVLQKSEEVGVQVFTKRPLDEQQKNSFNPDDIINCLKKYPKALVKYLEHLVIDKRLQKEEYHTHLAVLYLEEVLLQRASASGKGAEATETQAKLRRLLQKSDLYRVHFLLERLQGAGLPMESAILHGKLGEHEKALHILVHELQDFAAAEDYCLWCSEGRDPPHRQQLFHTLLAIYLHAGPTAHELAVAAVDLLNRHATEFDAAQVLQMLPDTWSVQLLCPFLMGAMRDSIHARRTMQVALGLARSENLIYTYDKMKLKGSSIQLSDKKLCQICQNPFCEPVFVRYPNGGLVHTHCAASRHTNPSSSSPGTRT
# UniProt Q96JI7, sequence (Q96JI7 whole entry, looked up): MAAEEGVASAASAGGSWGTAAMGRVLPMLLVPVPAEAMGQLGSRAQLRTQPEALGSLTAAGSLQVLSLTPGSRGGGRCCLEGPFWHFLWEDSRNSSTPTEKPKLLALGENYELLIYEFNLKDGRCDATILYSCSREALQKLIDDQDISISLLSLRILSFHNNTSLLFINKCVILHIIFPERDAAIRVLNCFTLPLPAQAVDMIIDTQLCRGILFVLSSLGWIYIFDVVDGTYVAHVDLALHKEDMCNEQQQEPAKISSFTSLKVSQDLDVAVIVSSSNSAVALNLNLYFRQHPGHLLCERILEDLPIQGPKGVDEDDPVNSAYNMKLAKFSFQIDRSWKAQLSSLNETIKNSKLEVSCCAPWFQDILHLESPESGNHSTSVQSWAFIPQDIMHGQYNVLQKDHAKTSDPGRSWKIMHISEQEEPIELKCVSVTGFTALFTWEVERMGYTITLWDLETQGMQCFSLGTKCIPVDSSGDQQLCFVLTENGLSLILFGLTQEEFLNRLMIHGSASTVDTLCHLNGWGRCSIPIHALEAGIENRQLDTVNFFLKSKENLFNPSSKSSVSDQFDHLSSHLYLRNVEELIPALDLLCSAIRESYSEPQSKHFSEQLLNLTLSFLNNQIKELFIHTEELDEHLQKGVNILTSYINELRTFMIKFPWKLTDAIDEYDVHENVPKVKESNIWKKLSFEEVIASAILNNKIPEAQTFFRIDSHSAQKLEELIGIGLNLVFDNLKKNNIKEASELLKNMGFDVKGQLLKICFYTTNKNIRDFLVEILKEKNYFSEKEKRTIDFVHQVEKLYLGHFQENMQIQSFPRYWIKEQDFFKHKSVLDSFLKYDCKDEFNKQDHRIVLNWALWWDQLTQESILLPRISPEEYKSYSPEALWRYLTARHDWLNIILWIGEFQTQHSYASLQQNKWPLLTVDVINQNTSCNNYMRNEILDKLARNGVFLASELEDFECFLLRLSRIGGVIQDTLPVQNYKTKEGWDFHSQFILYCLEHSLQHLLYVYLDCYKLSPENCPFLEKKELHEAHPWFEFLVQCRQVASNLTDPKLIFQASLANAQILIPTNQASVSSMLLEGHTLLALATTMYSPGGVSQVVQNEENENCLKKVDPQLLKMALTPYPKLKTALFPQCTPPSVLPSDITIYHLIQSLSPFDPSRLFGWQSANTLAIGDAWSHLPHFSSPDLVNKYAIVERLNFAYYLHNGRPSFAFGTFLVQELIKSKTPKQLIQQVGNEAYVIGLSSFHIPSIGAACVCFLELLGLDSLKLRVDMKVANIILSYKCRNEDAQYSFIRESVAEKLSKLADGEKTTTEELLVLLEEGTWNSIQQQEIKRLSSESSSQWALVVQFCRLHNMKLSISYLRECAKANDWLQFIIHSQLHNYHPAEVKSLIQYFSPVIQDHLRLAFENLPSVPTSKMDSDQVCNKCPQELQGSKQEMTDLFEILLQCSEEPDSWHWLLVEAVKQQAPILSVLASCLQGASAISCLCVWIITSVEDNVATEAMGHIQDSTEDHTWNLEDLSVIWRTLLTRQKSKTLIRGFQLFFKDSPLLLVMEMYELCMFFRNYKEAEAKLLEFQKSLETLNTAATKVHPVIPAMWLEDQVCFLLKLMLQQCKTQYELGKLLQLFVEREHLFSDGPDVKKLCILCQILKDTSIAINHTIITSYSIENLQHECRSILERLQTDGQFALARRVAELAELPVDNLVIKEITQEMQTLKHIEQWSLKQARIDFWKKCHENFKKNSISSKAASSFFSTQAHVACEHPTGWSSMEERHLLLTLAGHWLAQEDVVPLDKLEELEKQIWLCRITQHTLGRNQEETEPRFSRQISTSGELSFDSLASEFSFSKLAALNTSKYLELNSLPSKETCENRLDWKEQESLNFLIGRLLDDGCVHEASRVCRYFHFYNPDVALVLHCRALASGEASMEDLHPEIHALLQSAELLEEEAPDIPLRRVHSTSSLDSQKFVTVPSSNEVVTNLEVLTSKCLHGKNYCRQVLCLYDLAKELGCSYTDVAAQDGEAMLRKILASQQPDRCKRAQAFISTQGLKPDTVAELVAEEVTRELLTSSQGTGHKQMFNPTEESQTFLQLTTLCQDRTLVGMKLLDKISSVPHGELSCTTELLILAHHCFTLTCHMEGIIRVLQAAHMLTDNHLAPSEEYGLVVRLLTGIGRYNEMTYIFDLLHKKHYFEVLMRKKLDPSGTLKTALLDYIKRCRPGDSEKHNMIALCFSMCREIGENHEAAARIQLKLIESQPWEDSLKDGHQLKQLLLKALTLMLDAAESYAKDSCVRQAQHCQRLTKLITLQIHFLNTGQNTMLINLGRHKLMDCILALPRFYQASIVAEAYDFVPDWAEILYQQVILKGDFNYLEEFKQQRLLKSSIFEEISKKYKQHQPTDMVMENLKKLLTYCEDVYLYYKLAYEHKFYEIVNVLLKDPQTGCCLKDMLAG
# UniProt Q9H5Q4, sequence (Q9H5Q4 whole entry, looked up): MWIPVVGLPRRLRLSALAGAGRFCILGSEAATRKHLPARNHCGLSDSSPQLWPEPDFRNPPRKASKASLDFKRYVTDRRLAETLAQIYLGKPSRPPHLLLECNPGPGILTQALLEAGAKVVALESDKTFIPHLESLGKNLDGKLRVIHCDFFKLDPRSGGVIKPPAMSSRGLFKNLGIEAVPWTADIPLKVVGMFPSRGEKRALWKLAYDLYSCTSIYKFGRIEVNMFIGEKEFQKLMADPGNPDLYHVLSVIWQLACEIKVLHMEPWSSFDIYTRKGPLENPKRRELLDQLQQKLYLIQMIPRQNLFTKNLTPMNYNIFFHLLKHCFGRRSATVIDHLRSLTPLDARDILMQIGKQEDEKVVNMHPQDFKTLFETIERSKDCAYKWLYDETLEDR
# UniProt Q9Y2W1, sequence (Q9Y2W1 whole entry, looked up): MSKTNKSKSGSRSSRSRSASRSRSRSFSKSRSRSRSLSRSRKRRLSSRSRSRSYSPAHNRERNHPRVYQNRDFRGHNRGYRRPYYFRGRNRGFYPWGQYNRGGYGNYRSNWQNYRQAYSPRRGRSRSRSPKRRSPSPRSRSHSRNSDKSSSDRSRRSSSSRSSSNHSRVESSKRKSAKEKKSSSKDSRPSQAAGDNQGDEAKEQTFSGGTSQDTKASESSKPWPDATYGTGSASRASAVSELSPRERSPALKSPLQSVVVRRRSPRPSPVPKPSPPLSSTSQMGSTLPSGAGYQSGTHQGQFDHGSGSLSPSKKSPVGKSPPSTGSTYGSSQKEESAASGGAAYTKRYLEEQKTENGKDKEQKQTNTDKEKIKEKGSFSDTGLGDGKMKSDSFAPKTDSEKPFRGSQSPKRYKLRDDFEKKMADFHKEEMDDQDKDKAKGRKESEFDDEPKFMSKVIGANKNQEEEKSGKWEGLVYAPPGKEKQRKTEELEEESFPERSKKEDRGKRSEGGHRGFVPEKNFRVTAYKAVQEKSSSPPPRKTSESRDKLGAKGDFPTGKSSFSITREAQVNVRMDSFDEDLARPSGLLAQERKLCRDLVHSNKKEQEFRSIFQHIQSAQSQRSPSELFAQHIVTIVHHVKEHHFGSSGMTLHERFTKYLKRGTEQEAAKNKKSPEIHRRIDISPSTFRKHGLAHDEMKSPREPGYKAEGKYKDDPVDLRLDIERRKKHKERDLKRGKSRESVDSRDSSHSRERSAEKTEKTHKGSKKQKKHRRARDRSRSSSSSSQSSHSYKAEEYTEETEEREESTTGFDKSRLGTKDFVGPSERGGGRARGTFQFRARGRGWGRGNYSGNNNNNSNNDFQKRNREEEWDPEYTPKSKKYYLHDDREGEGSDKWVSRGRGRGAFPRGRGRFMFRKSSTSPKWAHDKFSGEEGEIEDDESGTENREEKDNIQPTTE
# UniProt Q9Y5X3, sequence (Q9Y5X3 whole entry, looked up): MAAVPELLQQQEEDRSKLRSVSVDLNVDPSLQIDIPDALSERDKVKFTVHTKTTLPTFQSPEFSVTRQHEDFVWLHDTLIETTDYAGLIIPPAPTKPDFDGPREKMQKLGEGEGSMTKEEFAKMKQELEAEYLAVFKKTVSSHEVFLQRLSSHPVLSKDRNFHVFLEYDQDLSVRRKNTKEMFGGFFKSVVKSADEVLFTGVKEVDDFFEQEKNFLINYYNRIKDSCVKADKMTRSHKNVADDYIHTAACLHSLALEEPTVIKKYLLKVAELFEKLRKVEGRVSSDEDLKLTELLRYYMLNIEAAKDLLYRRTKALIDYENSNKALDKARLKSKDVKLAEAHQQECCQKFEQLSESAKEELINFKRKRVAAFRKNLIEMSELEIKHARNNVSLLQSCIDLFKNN
Target,log2 fold change [1],log2 fold change [2],log2 fold change [3],log2 fold change [4],log2 fold change [5],log2 fold change [6],log2 fold change [7],log2 fold change [8],log2 fold change [9],log2 fold change [10]
STXBP2 isoform 3 (UniProt Q15833),0.088 (inactive),0.096 (inactive),-0.099 (inactive),-0.147 (inactive),-0.131 (inactive),-0.014 (inactive),0.073 (inactive),0.086 (inactive),-0.086 (inactive),0.164 (inactive)
SNX5 (UniProt Q9Y5X3),-0.154 (inactive),0.11 (inactive),-0.078 (inactive),0.006 (inactive),-0.169 (inactive),-0.314 (inactive),0.05 (inactive),0.001 (inactive),-0.027 (inactive),0.082 (inactive)
TFB2M (UniProt Q9H5Q4),-0.046 (inactive),0.008 (inactive),-0.043 (inactive),-0.024 (inactive),-0.099 (inactive),0.009 (inactive),0.012 (inactive),-0.004 (inactive),-0.132 (inactive),-0.039 (inactive)
THRAP3 (UniProt Q9Y2W1),0.052 (inactive),-0.025 (inactive),0.049 (inactive),-0.177 (inactive),-0.009 (inactive),0 (inactive),-0.045 (inactive),-0.033 (inactive),0.118 (inactive),0.063 (inactive)
SPG11 (UniProt Q96JI7),-0.493 (inactive),-0.584 (inactive),-0.015 (inactive),0.117 (inactive),0.065 (inactive),-0.006 (inactive),-0.051 (inactive),0.146 (inactive),0.258 (inactive),-0.009 (inactive)
TGFBRAP1 (UniProt Q8WUH2),-0.05 (inactive),0.482 (active),-0.122 (inactive),-0.125 (inactive),-0.153 (inactive),0.091 (inactive),-0.151 (inactive),-0.16 (inactive),0.032 (inactive),0.053 (inactive)
